Rows were chosen to be rich in hits. Some 6.1% of all compounds tested hit in one or more screens of this group.
RORgamma inh – qHTS for inhibitors of ROR gamma transcriptional activity | 310,000 compounds, 5.4% hits | Drosophila S2 Gal4-RORgamma UAS-luciferase reporter, 20 h | Nuclear receptor ROR-gamma (Mus musculus), P51450 | Potency, µM (series often up to 53.6 µM), usual class: inhibitors; also: nearly all actives have a fitted effect of over 60% in size
Target sequence (P51450 whole entry, looked up, the tested form may be a part): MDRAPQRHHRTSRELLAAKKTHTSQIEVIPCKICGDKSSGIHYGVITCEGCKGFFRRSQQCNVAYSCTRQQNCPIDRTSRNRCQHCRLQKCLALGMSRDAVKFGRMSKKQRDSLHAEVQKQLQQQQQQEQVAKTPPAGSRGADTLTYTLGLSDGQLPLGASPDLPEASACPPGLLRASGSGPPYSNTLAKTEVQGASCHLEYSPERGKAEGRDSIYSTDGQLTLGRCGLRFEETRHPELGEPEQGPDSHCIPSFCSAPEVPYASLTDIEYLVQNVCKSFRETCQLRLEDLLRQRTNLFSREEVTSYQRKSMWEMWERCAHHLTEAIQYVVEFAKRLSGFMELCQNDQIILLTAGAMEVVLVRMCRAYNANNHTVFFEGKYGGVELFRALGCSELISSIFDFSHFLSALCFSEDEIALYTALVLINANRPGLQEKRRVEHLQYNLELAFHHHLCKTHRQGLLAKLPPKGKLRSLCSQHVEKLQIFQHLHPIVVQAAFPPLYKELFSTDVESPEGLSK
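Schneider cells (Drosophila), stable Gal4 DBD–ROR gamma + UAS-luc; 1 hr cmpd preincubation; Cu2+ induction 700 uM final; 20 hr ambient; luminescence.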
TGFb SMAD3 inh – qHTS for Inhibitors of TGF-b. HepG2 CAGA-GFP TGF-b/SMAD3 reporter, GFP fluorescence, 18 h; TGF-beta stimulated, 500 pg/mL final. Potency, µM (series often up to 46.1 µM), actives largely listed as inhibitors. 410,000 compounds, 1.2% hits; also: nearly all actives have a fitted effect of over 65% in size
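HEPG2 CAGA-GFP cells (1000/well, DMEM with 1% FBS) were pre-incubated 2 h at 37 degrees C, given compound by pin tool, then stimulated with TGF-beta at 500 pg/mL final for 18 h before per-cell GFP fluorescence imaging.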
ATXN2 expr inh – Primary qHTS for Inhibitors of ATXN expression; AID 1745845, 2022; 360,000 compounds, 0.72% hits; HEK-293 ATXN2-luciferase reporter, luminescence, 24 h; Potency, µM (doses to about 57 µM), actives largely listed as inhibitors; also: nearly all actives have a fitted effect of over 55% in size
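qHTS (up to 57 uM final) was run with 24 h compound exposure of reporter cells at 37 °C. Each well was multiplexed: SteadyGlo luminescence measured ATXN2-luciferase expression after a fluorogenic Gly-Phe-AFC viability readout (25 uM final).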
HepG2 tox – qHTS for Inhibitors of TGF-b: Cytotox Counterscreen; Potency, µM (titrated, usually from 46.1 µM), usual class: cytotoxic; HepG2 CAGA-GFP viability, ATP luminescence, 18 h; 410,000 compounds, 0.76% hits
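CellTiter-Glo luminescence gave cytotoxicity after 18 hours at 37 degrees C. The cells were HepG2 CAGA-GFP in 1% FBS DMEM, stimulated with 500 pg/mL TGF-beta after compound addition. %Activity was normalised to no-cell wells (complete cell-killing) and DMSO (no toxicity), and curves were fitted and classified.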
S2 tox – Viability Counterscreen for Primary qHTS for Inhibitors of ATXN expression | S2 cells (HEK-293 line with an ATXN2-luciferase reporter) viability, CellTiter-Fluor protease fluorescence, 24 h | 400,000 compounds, 0.49% hits | Potency, µM (highest dose often 56.7 µM), usual class: cytotoxic; also: nearly all actives have a fitted effect of over 40% in size
VP16 counter – VP16 counterscreen qHTS for inhibitors of ROR gamma transcriptional activity; Drosophila S2 Gal4-VP16 UAS-luciferase, luminescence, 20 h; AID 2546, 2010; 310,000 compounds, 3.5% hits; Potency, µM (top dose mostly 53.6 µM), actives largely listed as inhibitors;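 also: Gal4-VP16 expression switched on by copper sulfate through the metallothionein promoter; nearly all actives have a fitted effect of over 50% in size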
Numbers stand for hits; i = inactive; ? = inconclusive; nt = no result given; ! = repeats disagree; [ ] = dose if it differs, or a comment. Calls follow the shape of the dose curve; as a rule, active = well fitted curve in the direction sought with a large enough effect; inconclusive = small, poorly fitted or top-dose-only effect, or another doubt; inactive = no such curve, though single readings can be large; an effect the other way counts as inactive or inconclusive.

SMILES	RORgamma inh	TGFb SMAD3 inh	ATXN2 expr inh	HepG2 tox	S2 tox	VP16 counter
Cc1noc2ncnc(Oc3ccc4ccccc4c3)c12	i	i	i	i	i	i
Cc1cc(C(=O)N/N=C/c2ccc(N(C)C)cc2)c2ccccc2n1	16µM	i	?	i	?	i
COc1ccc(CCNC(=O)c2ccc([N+](=O)[O-])cc2Cl)cc1OC	nt	i	i	i	i	nt
Cc1ccn2cc(-c3cccc([N+](=O)[O-])c3)nc2c1	10µM	i	i	i	i	?
CC(=O)c1ccc(NC(=S)NN2C(C)CCCC2C)cc1 (stereo not given)	8.91µM	i	i	i	i	?
COc1ccccc1-c1cc(C(F)(F)F)nc(S(C)(=O)=O)n1	4µM	?	?	i	32µM	7.1µM
COc1ccc(N(C(=O)Cc2cccs2)C(C(=O)NC2CCCC2)c2ccncc2)cc1 (stereo not given)	i	i	i	i	i	i
CNC(=S)N/N=C/c1ccc(OCC(=O)Nc2c(C)cc(C)cc2C)c(OC)c1	14.1µM	i	i	i	i	12.6µM
CS(=O)(=O)Nc1cccc2cccnc12	6.31µM	?	i	i	i	7.94µM
Cc1ccccc1NC(=O)c1cccc2c(=O)c3c([nH]c12)CCCC3	nt	i	i	i	i	nt
CCCCn1c(-c2csc(C(C)C)c2)n[nH]c1=S	3.98µM	i	i	i	i	?
CC(=O)OCC(=O)[C@@]1(O)[C@H](C)C[C@H]2[C@@H]3C=C(C)C4=Cc5c(cnn5-c5ccccc5)C[C@]4(C)[C@@H]3[C@@H](O)C[C@@]21C	nt	nt	27µM	nt	nt	nt
Cc1ccc(Cl)cc1NC(=O)c1ccc2nc(CCc3ccccc3)oc2c1	nt	?	i	i	i	nt
Cc1cc(C)c(OCCCn2ccnc2)c(C)c1	12.6µM	i	i	i	?	?
CC(Nc1ncnc2ccccc12)c1ccccc1 (stereo not given)	?	i	i	i	i	2.8µM
O=C1S/C(=C\c2ccc(N3CCOCC3)o2)C(=O)N1Cc1ccc(F)cc1	?	i	i	i	i	7.1µM
Cc1c(C(=O)Nc2ccncc2)sc2nc(-c3ccc(F)cc3)cn12	?	i	i	i	?	?
CCn1c(-c2nn(-c3ccc(C)cc3)ccc2=O)n[nH]c1=S	i	i	nt	i	?	i
O=C(N/N=C/C=C/c1ccccc1)c1ccncc1	2.8µM	i	i	i	i	7.1µM
CC(NC(=O)CSc1nc(=O)cc(N)n1-c1ccccc1)c1ccccc1 (stereo not given)	i	i	i	i	i	i
O=[N+]([O-])c1cc(CN2CCN(c3cccc(C(F)(F)F)c3)CC2)c2cccnc2c1O	0.11µM	i	i	i	?	?
COc1ccc(C/C(N)=N/OC(=O)c2ccc(Cl)cc2)cc1	i	i	i	i	i	i
Cc1cc(C(=O)CN2C(=O)C(=O)N(Cc3ccccc3)C2=O)c(C)n1-c1ccccc1F	?	i	i	i	i	i
O=C(c1ccc2c(=O)n(CCc3ccccc3)c(=O)[nH]c2c1)N1CCN(c2ccc(Cl)cc2)CC1	nt	4.47µM	i	i	?	nt
O=C(N/N=C/C=C/c1ccccc1)c1cccs1	2.8µM	i	?	i	i	2.8µM
SMILES	RORgamma inh	TGFb SMAD3 inh	ATXN2 expr inh	HepG2 tox	S2 tox	VP16 counter
O=C(Nc1ccc(Cl)cc1)Nc1nc(-c2ccccc2)cs1	i	?	i	i	?	i
COc1ccc2c(c1)-c1nc(-n3ncc(C(=O)N(C)CC4CCCN(C)C4)c3C3CC3)ncc1CC2 (stereo not given)	nt	nt	nt	nt	i	nt
ON/C=N/C(=S)Nc1ncc(C(F)(F)F)cc1Cl	1.6µM	?	i	i	i	?
O=C(CSc1nc2ccccc2c(=O)n1CCCN1CCOCC1)NC12CC3CC(CC(C3)C1)C2	14.1µM	?	nt	i	?	i
Cc1cc(C)c(C#N)c(Nc2ccc(F)cc2)n1	i	i	i	i	?	i
COc1ccccc1NC1=C(N2CCCCC2)C(=O)c2ccccc2C1=O	i	?	?	15.8µM	?	?
C=CC[C@@H](CC(=O)N[C@@H](CO)Cc1ccccc1)C(=O)N[C@@H](COC(=O)[C@@H](CC=C)CC(=O)OC(C)(C)C)Cc1c[nH]c2ccccc12	nt	?	i	i	?	nt
CCOc1ccc(NC(=O)Nc2cc3c(cc2N2CCCCC2)n(C)c(=O)n3C)cc1	nt	?	i	i	i	nt
Cc1cc(/C=N/NC(=O)c2ccncc2)c(C)n1-c1ccccc1	10µM	i	nt	i	i	?
Oc1ccc(/C=N/NC(=S)NCc2ccco2)cc1	11µM	i	i	i	?	i
Cc1cc(C)c(S(=O)(=O)Nc2ccc3c(c2)CCC3)c(C)c1	i	18µM	?	i	i	i
CCOC(=O)N1CCN(C(=O)c2ccc3c(=O)n(Cc4ccccc4)c(=S)[nH]c3c2)CC1	12.6µM	i	i	i	i	?
CC(=O)/C(=N\Nc1cccc(Cl)c1)Sc1cccc2cccnc12	3.2µM	i	i	i	i	?
COc1ccc(-c2noc(CCC(=O)NCc3cccnc3)n2)cc1	i	i	i	i	i	i
O=[N+]([O-])c1ccc(O/N=[N+](\[O-])N2CCCC2)c([N+](=O)[O-])c1	nt	?	nt	i	nt	nt
COc1cc([N+](=O)[O-])ccc1-c1ccc(/C=N/NC(=O)c2ccccc2O)o1	1µM	nt	nt	nt	nt	4µM
CCOc1ccc(/C=C/c2nc(C#N)c(N3CCN(c4ccc(OC)cc4)CC3)o2)cc1	nt	i	nt	i	nt	nt
COCCCNC(=S)NNC(=O)c1ccccc1Br	2.51µM	i	i	i	i	i
Cc1ccc(OCc2n[nH]c(=S)n2Cc2ccccc2)cc1	0.89µM	i	i	i	i	6.3µM
C/C(CC(=O)C(F)(F)F)=N\NC(=O)/C(C#N)=C/N(C)C	8.9µM	i	i	i	i	?
c1ccc2c(c1)Nc1cc3ccccc3cc1S2	i	i	i	i	i	i
CCOC(=O)/C(=N/Nc1ccccc1)Sc1nnc(CCc2ccccc2)n1-c1ccccc1	4.5µM	i	i[11.3 µM]	i	i	7.1µM
O=C(N/N=C/c1ccc(Br)o1)/C(=C/c1ccc([N+](=O)[O-])cc1)NC(=O)c1ccccc1	10µM	i	i	i	i	?
N/C(=N\OC(=O)/C=C/c1ccccc1Cl)c1ccccn1	11µM	i	16µM	i	i	i[10 µM]
Cc1cnc(CNc2cc(-c3ccc(N(C)C)cc3)ncn2)cn1	i	nt	nt	nt	nt	i
CC(C)Cn1c(-c2cccc(S(=O)(=O)N3CCOCC3)c2)n[nH]c1=S	nt	i	nt	i	?	nt
FC(F)(F)c1cc(-c2ccccc2)nc(N2CCOCC2)n1	0.79µM	i	i	i	i	i

Source: PubChem BioAssay (National Center for Advancing Translational Sciences (NCATS))
